Hit rate of the full screen: of about 310,000 compounds, about 18,000 (5.8%) were called active. A call without a number means that no potency is given here. Another 22% or so got no clear call; they are omitted. The call rests on the fitted dose curve; in most records, active means well fitted inhibition curve with a large enough effect; inconclusive means small, poorly fitted or top-dose-only effect, or another doubt; inactive means no such curve, though single readings can be large or run the other way. The full list was thinned out, with actives kept by preference.
Test: Primary qHTS for delayed death inhibitors of the malarial parasite plastid, 48 hour incubation
Conditions: P. falciparum luciferase growth in erythrocytes; series mostly up to 28.7 µM
Procedure, shortened: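 Read-out is firefly luciferase luminescence from an integrated reporter in P. falciparum, so falling signal marks reduced parasite growth. Infected erythrocytes were at 2% hematocrit and 0.1% parasitemia (final) in Albumax-supplemented RPMI 1640.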
With `CC(C(=O)NC1CCCC1)N1CCN(S(=O)(=O)c2ccccc2Cl)CC1` (centres undefined) the Potency was “inactive”.
In the case of `O=C(NCc1cccnc1)c1cn(-c2ccccc2)nc1-c1cccs1`, the Potency is reported as “inactive”.
With `Cc1ccc(NC(=O)CC(=O)Nc2ccc(C)cc2)cc1` the Potency was “inactive”.
With `COc1ccc2oc(=O)c(C(=O)N3CCN(c4ccccc4F)CC3)cc2c1` the Potency was “inactive”.
With `COc1ccc(Cc2nnc(NC(=O)c3cc(OC)c(OC)c(OC)c3)s2)cc1OC` the Potency was “inactive”.
For `CCN(CC)S(=O)(=O)c1ccc(-c2cn3ccc(C)cc3n2)cc1`, the Potency was “inactive”.
In the case of `O=C(NC1CCCCC1)c1ccc(-c2ccc(Cl)cc2)o1`, the Potency is reported as “inactive”.
In the case of `CCN(CC)CCn1cnc2c1c(=O)[nH]c(=O)n2Cc1ccccc1`, the Potency is reported as “inactive”.
In the case of `COCCCn1c(SCC(=O)NC2CCCC2)nnc1-c1ccccc1`, the Potency is reported as “inactive”.
In the case of `O=C(NCCOc1cccnc1)c1ccc(OC2CCN(Cc3ccccn3)CC2)cc1`, the Potency is reported as “inactive”.
With `COc1ccc(OC)c(NC(=O)c2ccc3c(c2)CCN3S(C)(=O)=O)c1` the Potency was “inactive”.
With `Cc1ccc(S(=O)(=O)Nc2nc(C)cc(N/N=C/c3ccc(O)cc3)n2)cc1` the Potency was “inactive”.
With `CC(=O)c1ccc(NC(=S)N(Cc2ccccc2)C(C)C2CC2)cc1` (centres undefined) the Potency was 13.1 µM (active).
With `CCCOC(=O)c1cc2ccccc2oc1=O` the Potency was “inactive”.
In the case of `COc1ccc(C2NC(=O)N(C)C(C)=C2[N+](=O)[O-])cc1` (centres undefined), the Potency is reported as “inactive”.
In the case of `CCOc1ccc(N(C(=O)c2snc(C(N)=O)c2N)C(C(=O)NCC2CCCO2)c2c[nH]c3ccccc23)cc1` (centres undefined), the Potency is reported as 5.22 µM (active).
In the case of `Cc1ccccc1C(=O)N1CCC(C(=O)Nc2ccc(S(=O)(=O)N(C)C(C)C)cc2)CC1`, the Potency is reported as 9.28 µM (active).
For `CN(C)CCn1c2c(c(SCC(=O)Nc3ccccc3C(F)(F)F)nc1=O)CCCC2`, the Potency was “inactive”.
With `COc1ccc(CS(=O)/C(Cl)=C(/Cl)C(=O)Nc2ccc(OC)nc2)cc1` (centres undefined) the Potency was 9.28 µM (active).
With `COc1ccc(NC(=O)CCC(=O)N2CCN(S(=O)(=O)c3ccc(C)cc3)CC2)c(OC)c1` the Potency was “inactive”.
With `CC(C)(C)c1ccc(NC(=O)COC(=O)CCc2nc3ccccc3c(=O)[nH]2)cc1` the Potency was “inactive”.
In the case of `CC1(C)Cc2cccc(OCC(=O)NCc3ccccc3)c2O1`, the Potency is reported as “inactive”.
In the case of `Cc1c(S(=O)(=O)NC(C)c2ccccc2)c(=O)n(C)c(=O)n1C` (centres undefined), the Potency is reported as “inactive”.
With `CCOC(=O)c1sc(NC(=O)c2sc(C)nc2C)nc1C` the Potency was “inactive”.
With `COc1ccc(C(=O)OCC(=O)c2ccc(C)c(S(=O)(=O)N3CCOCC3)c2)cc1OC` the Potency was “inactive”.
For `O=C(c1cc(COc2ccc(F)cc2F)on1)N1CCOCC1`, the Potency was “inactive”.
In the case of `CCN(CC)c1ccc(C2C3CCCCC3(O)CCN2CC(=O)Nc2ccccc2)cc1` (centres undefined), the Potency is reported as “inactive”.
With `COc1ccc2cc(C3=CC(=O)C[C@H](c4ccc5c(c4)OCO5)C3)ccc2c1` the Potency was “inactive”.
With `Cc1ccc(Cn2c(C)nc3c(c2=O)c2nc4ccccc4nc2n3Cc2ccco2)cc1` the Potency was 5.86 µM (active).
With `COC(=O)c1ccc(Nc2ncnc3sccc23)cc1` the Potency was “inactive”.
With `COc1ccccc1NC(=O)Nc1nnc(Cc2ccc(F)cc2)s1` the Potency was “inactive”.
With `COC(=O)C1=C(Nc2ccc(OC)cc2)C=C(C)C(C(=O)OC)C1c1ccc(C)cc1` (centres undefined) the Potency was 10.4 µM (active).
With `CC(CN1CCOCC1)OC(=O)c1ccc(Cl)cc1Cl` (centres undefined) the Potency was “inactive”.
In the case of `CCOC(=O)c1c(-c2cccc(N)c2)cn2ccccc12`, the Potency is reported as “inactive”.
For `c1ccc2c(c1)CSc1sccc1C2=C1CCNCC1`, the Potency was 11.7 µM (active).
For `CCN(CC)c1ccc(/C=N/Nc2nc(C)cc(C)n2)c(O)c1`, the Potency was 7.38 µM (active).
With `COc1cccc(/C=C/C(=O)OCC(=O)N2CCCc3ccccc32)c1` the Potency was “inactive”.
With `O=C(O)c1ccc2c(=O)n3c(nc2c1)/C(=C/c1ccc(OC(F)F)cc1OC(F)F)CC3` the Potency was “inactive”.
For `Cc1ccc(S(=O)(=O)NCC(=O)N2CCOCCOCCOCCOCC2)cc1`, the Potency was “inactive”.
With `CC(OC(=O)c1ccc(-n2cnnn2)cc1)C(=O)NCc1ccccc1` (centres undefined) the Potency was “inactive”.
With `CC1C(=O)C(C)C(c2ccc(O)cc2)NC1c1ccc(O)cc1` (centres undefined) the Potency was 6.57 µM (active).
With `O=C1N/C(=C/c2cccs2)C(=O)N1Cc1ccc(F)cc1` the Potency was “inactive”.
For `CC1CN(S(=O)(=O)c2cccc(C(F)(F)F)c2)CN1C(=O)N1CCOCC1` (centres undefined), the Potency was “inactive”.
In the case of `O=C(CN1C(=O)S/C(=C\c2ccccc2F)C1=O)NCCCn1ccnc1`, the Potency is reported as “inactive”.
For `CCc1ccc(C(=O)COC(=O)c2ccco2)cc1`, the Potency was “inactive”.
In the case of `CC(C)c1ccc(O)c(CN2CCN(c3ccccc3)CC2)c1`, the Potency is reported as 3.29 µM (active).
With `COc1ccc(OC)c(NC(=O)CSc2nc3cccnc3n2C)c1` the Potency was “inactive”.
For `O=C(NC1(C(F)(F)F)NC(=O)N(C2CCCCC2)C1=O)c1ccco1` (centres undefined), the Potency was “inactive”.
With `CSc1ccc(Cl)c(C(=O)OCC(=O)N2CCNC2=O)c1` the Potency was “inactive”.
For `C=CCOC(=O)C1=C(C)NC(SCC(=O)OCC)=C(C#N)C1c1ccc(C)cc1` (centres undefined), the Potency was “inactive”.
For `CCCNC(=O)Nc1ccccc1C(=O)Nc1ccc(OC)cc1`, the Potency was “inactive”.
For `C/C(CC(=O)NCc1ccc(Cl)cc1)=N\NC(=O)COc1ccc(C)cc1Br`, the Potency was “inactive”.
With `CCc1nn(CC(=O)N2CCN(CC)CC2)c(=O)c2cccn12` the Potency was “inactive”.
With `C/C(=N\NC(=O)c1ccccc1F)c1ccccn1` the Potency was “inactive”.
For `Cc1ccc(S(=O)(=O)N(CCCN(C)C)Cc2ccc3c(c2)OCO3)cc1`, the Potency was “inactive”.
For `Cc1cccc(NC(=O)c2ccc([N+](=O)[O-])o2)c1`, the Potency was 13.1 µM (active).
With `O=C(c1cc(S(=O)(=O)N2CCOCC2)ccc1Cl)N1CCOCC1` the Potency was “inactive”.
In the case of `COc1ccc(C)cc1NC(=O)NCCCCc1ccccc1`, the Potency is reported as 14.7 µM (active).
With `Cn1ncc2c(N3CCCCC3)nc(NCCCO)nc21` the Potency was “inactive”.
With `Cc1cc(C)c(S(=O)(=O)c2ccc(F)cc2C)c(=O)[nH]1` the Potency was “inactive”.
In the case of `C=CCn1c(C)cc(C(=O)CN2C(=O)c3ccccc3C2=O)c1C`, the Potency is reported as “inactive”.
For `NS(=O)(=O)c1ccc(CCNc2nc(C(F)(F)F)nc3ccccc23)cc1`, the Potency was “inactive”.
For `Cc1ccc(N(Cc2ccc(C(=O)Nc3ccccc3C(=O)NCc3ccco3)cc2)S(C)(=O)=O)cc1C`, the Potency was 3.7 µM (active).
For `Cc1ccc(S(=O)(=O)n2cccc2CO)cc1`, the Potency was “inactive”.
For `Cc1nc2nc(C)c(NS(=O)(=O)c3ccc(C(C)(C)C)cc3)c(=O)n2[nH]1`, the Potency was “inactive”.
In the case of `CN(C)CCn1c2c(c(SCC(=O)NCc3ccccc3)nc1=O)CCC2`, the Potency is reported as “inactive”.
In the case of `CCOc1ccc(CN2CCN(CCCc3ccccc3)C(CCO)C2)cc1` (centres undefined), the Potency is reported as “inactive”.
For `Cc1cc(C)n2nc(C(=O)Nc3cccc(S(=O)(=O)N4CCOCC4)c3)nc2n1`, the Potency was “inactive”.
For `COc1ccc(OC)c(C(=O)NC(CC(N)=O)c2ccc(N3CCC(N4CCCCC4)CC3)c([N+](=O)[O-])c2)c1` (centres undefined), the Potency was “inactive”.
With `CC(C)=N/N=C1/NC(=O)C(Cc2ccccc2)S1` (centres undefined) the Potency was “inactive”.
For `Cn1c2cc(B(O)O)sc2c2cnn(Cc3ccccc3F)c(=O)c21`, the Potency was 10.4 µM (active).
For `CCOC(=O)N1CCN(Cc2nnc(-c3ccccc3Cl)o2)CC1`, the Potency was “inactive”.
In the case of `Nc1cccc(CCc2nc3ccccc3[nH]2)c1`, the Potency is reported as “inactive”.
In the case of `Cc1c(CCC(=O)O)c(=O)oc2cc(OCc3ccc(Br)cc3)ccc12`, the Potency is reported as “inactive”.
In the case of `Cc1ccc(S(=O)(=O)Nc2ccc3ncccc3c2)cc1`, the Potency is reported as “inactive”.
In the case of `O=C1CN(C(=O)c2cc(F)cc(F)c2)c2ccccc2N1`, the Potency is reported as “inactive”.
In the case of `O=C(CCCO)N/N=C/c1cc(Br)ccc1O`, the Potency is reported as “inactive”.
With `O=C(NCCCN1CCCC1=O)C(=O)NCC1OCCN1S(=O)(=O)c1ccc(Br)cc1` (centres undefined) the Potency was “inactive”.
In the case of `Cc1cc(C)c(C#N)c(SCc2ccc3c(c2)OCO3)n1`, the Potency is reported as “inactive”.
In the case of `O=C(Nc1ccccc1C(=O)N1CCCCC1)c1ccco1`, the Potency is reported as “inactive”.
With `Cc1cc(C)cc(Oc2nc3c(C)cccn3c(=O)c2/C=C(\C#N)C(=O)NC2CCS(=O)(=O)C2)c1` (centres undefined) the Potency was 13.1 µM (active).
With `O=C(/C=C/c1ccccc1)c1ccccc1O` the Potency was “inactive”.
In the case of `N#CC1(NC(=O)COC(=O)CCN=C2NS(=O)(=O)c3ccccc32)CCCCC1`, the Potency is reported as “inactive”.
With `COc1ccc(Cl)cc1C(=O)NCc1cn(C)nc1C` the Potency was “inactive”.
For `Cc1cc(C)c2[nH]c(=O)c(CN(Cc3ccccc3)C(=S)NCCCN(C)C)cc2c1`, the Potency was 13.1 µM (active).
For `COc1cccc(/C=C2/SC(=S)N(CC(=O)NC3C=CS(=O)(=O)C3)C2=O)c1` (centres undefined), the Potency was “inactive”.
In the case of `Cc1cc(Cl)nc(NC(=O)Nc2cccc(Cl)c2)n1`, the Potency is reported as “inactive”.
In the case of `C=CCOc1cccc(CNCc2cccnc2)c1`, the Potency is reported as “inactive”.
For `Cc1cc(OC(=O)c2ccc(OC(C)C)cc2)c([N+](=O)[O-])c(=O)[nH]1`, the Potency was “inactive”.
For `COc1cc(/C=C/C(=O)O)cc(S(=O)(=O)Nc2ccccc2C(=O)NCCc2ccccc2)c1OC`, the Potency was “inactive”.
In the case of `C=CCOc1ccccc1NC(=O)CN1C(=O)CNC1=O`, the Potency is reported as “inactive”.
For `CN(C)CCCCCN(C)Cc1cc2ccccc2o1`, the Potency was 4.65 µM (active).
For `COc1ccc2oc(=O)cc(CN3CCOCC3)c2c1`, the Potency was “inactive”.
In the case of `O=C(OCc1ccc([N+](=O)[O-])cc1)C1CC(=O)N(Cc2ccccc2Cl)C1` (centres undefined), the Potency is reported as “inactive”.
In the case of `CN(CC(=O)NNC(=O)CNC(=O)c1ccccc1Cl)S(=O)(=O)c1ccc(Cl)cc1`, the Potency is reported as “inactive”.
For `CN(C)c1cc[n+](Cc2ccccc2)cc1`, the Potency was 0.928 µM (active).
With `O=C1C2CCCN2C(=O)N1CCCCN1CCN(c2cccc(C(F)(F)F)c2)CC1` (centres undefined) the Potency was “inactive”.
For `O=C(Nc1ccc(Br)cc1)c1cc(S(=O)(=O)Nc2ccccn2)ccc1Cl`, the Potency was “inactive”.
In the case of `O=[N+]([O-])c1ccc(C=Nc2ccc(Cl)cc2Cl)s1`, the Potency is reported as 10.4 µM (active).
With `CC(C)n1c(C(O)c2ccccc2)nc2ccccc21` (centres undefined) the Potency was “inactive”.
With `COCCNC(=O)c1onc(CSc2cccc(C)c2)c1C(=O)O` the Potency was “inactive”.
With `CCn1c(SCC(=O)NNC(=O)c2ccc(OC)cc2)nnc1C(C)C` the Potency was “inactive”.
For `COc1ccc(-c2[nH]ncc2CN(C)Cc2cccnc2)c(F)c1`, the Potency was “inactive”.
For `C/C(=N\NC(=O)c1nc(C)cc(C)n1)c1ccccc1`, the Potency was “inactive”.

From PubChem BioAssay AID504832 (National Center for Advancing Translational Sciences (NCATS), 2011)
Potency means the concentration at half of the fitted maximal effect.
